Experimental data as given in PubChem BioAssay (NCATS).
Records with an inconclusive call do not appear. Calls of active or inactive are those of the source. Calls follow the shape of the dose curve; as a rule, active = well fitted inhibition curve with a large enough effect; inconclusive = small, poorly fitted or top-dose-only effect, or effect the other way; inactive = no such curve, though single readings can be large or run the other way.

Assay: High Content Imaging Cell-Based qHTS for Inhibitors of the mTORC1 Signaling Pathway in MEF Cells (AID 2667);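 also: Tsc2-/- p53-/- MEFs stably re-expressing wild-type Tsc2 exposed 24 h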
Conditions: series mostly up to 38.3 µM
From the text: NIH Molecular Libraries Probe Production Centers Network [MLPCN]
NIH Chemical Genomics Center [NCGC]
Assay Submitter (PI): Blenis, John; Hoffman, Greg; Harvard University
NCGC Assay Overview: The mammalian target of rapamycin (mTOR) is an intracellular serine/threonine kinase Aberrant regulation of mTOR signaling plays a causative role in a number of human diseases, including cancer, benign tumors such as lymphangioleiomyomatosis (LAM) and Tuberous Sclerosis Complex (TSC), and metabolic diseases such as diabetes and obesity. This project aims to identify inhibitors of ribosomal protein S6 (rpS6) phosphorylation. The phosphorylation of rpS6 is a key event downstream of mTOR activation. The assay uses a phospho-specific antibody of phospho-rpS6 to detect inhibitors of mTOR activation. Mutations in the Tsc1 and Tsc2 genes are the underlying genetic lesions responsible for TSC, causing constitutive activation of the mTORC1 pathway and leading to profound effects on cell metabolism. Aberrant metabolism in cancer has recently received significant attention as a target to develop therapeutic agents in the treatment of cancer.1 As Tsc2-/- cells have lost the ability to respond to energy and growth factor deprivation, these cells are unable to properly down regulate cellular biosynthetic processes in response to metabolic stress, and are thus extremely sensitive to glucose deprivation-induced death.2 A central goal of this project is to explore the unique cell survival and metabolic properties of cells with Tsc1 or Tsc2 by screening for compounds that selectively target the Tsc2-/- MEFs by screening both Tsc2-/- and WT MEF cell lines. We hope to better understand these aspects of TSC physiology in order to exploit them for therapeutic benefit.
NCGC IN Cell Assay Protocol:
For quantitative high throughput analysis of mTORC1 signaling, we developed a cell-based assay for immuno-fluorescence based detection of rpS6 phosphorylation on the Acumen Explorer that will be used a platform for the primary small molecule screen. Mouse embryonic fibroblasts (MEFs) are cultured in 1536-well plates using DMEM + 10% FBS. Twenty-four hrs after plating, test compounds (solubilized in DMSO) are delivered and incubated with the cells for 24 hrs at 37 degree Celsius. Following the incubation, media with compound is aspirated and the cells are fixed in 4% paraformaldehyde (PFA) containing PBS + 0.2% TX-100. Next, PFA is aspirated, cells are washed two times with PBS plus 0.2% TX-100 and the cells are blocked for 1 hr at room temperature (blocking buffer: LiCOR Blocking Buffer plus 0.2% TX-100). This is followed by aspiration and staining with Alexa-488 conjugated-phospho-rpS6 Ser235/236 antibody for 2 hours at room temperature (Cell Signaling Technology # 4803, 1:50 dilution in blocking buffer). Cells are washed two times with PBS plus 0.2% TX-100, and stained with 10 uM propidium iodide (PI) for 20-25 minutes for cell number measurement (1:500 dilution of Hoescht staining is also added for IN Cell imaging). Active wells which are selected (based on Acumen results) are imaged on the IN Cell 1000 (GE Healthcare) using the D360/40X and HQ480/40X excitation filters for the Hoechst and Alexa-488 cytoplasmic stains, respectively. The fluorescence emission filters used were HQ460/40M and HQ535/50M for the Hoechst and Alexa-488 cytoplasmic stains, respectively. The normalized phospho-S6 staining is calculated as the ratio of […] for the single concentration rapamycin control ([…] nM) and DMSO columns. […] Inhibition of the pathway is defined based on the normalized phospho-S6 intensity in rapamycin treated cells. Each treatment is reported as the % positive cells in the well, where thresholds are defined by selecting wells with the highest and lowest signal and differentiating between the % non-active and % active populations. […]

Structure (SMILES)	outcome
C[N+](C)(C)CCCCCC[N+](C)(C)C	inactive
CCn1cc(C(=O)O)c(=O)c2ccc(C)nc21	inactive
CC(=O)c1ccc(S(=O)(=O)NC(=O)NC2CCCCC2)cc1	inactive
CCN(CC)C(=O)c1ccc(O)c(OC)c1	inactive
COc1ccccc1N1CCN(CCCNc2cc(=O)n(C)c(=O)n2C)CC1	inactive
COc1ccc(Cc2nccc3cc(OC)c(OC)cc23)cc1OC	inactive
COC(=O)[C@@H]1[C@H]2C[C@H]3c4[nH]c5ccccc5c4CCN3C[C@@H]2CC[C@@H]1O	inactive
NCCS	inactive
C[N+](C)(C)CC(=O)O	inactive
CC1(C)CCC2=C(O1)c1ccccc1C(=O)C2=O	inactive
CCCCC1C(=O)N(c2ccccc2)N(c2ccccc2)C1=O	inactive
CCN(CC)CCOC(=O)c1ccc(N)cc1	inactive
CC(=O)N[C@@H](CS)C(=O)O	inactive
CC(=O)O[C@]1(C(C)=O)CC[C@H]2[C@@H]3C=C(Cl)C4=CC(=O)[C@@H]5C[C@@H]5[C@]4(C)[C@H]3CC[C@@]21C	inactive
O=c1cc(-c2ccc(O)cc2)oc2cc(O)cc(O)c12	inactive
O=C(NCCN1CCOCC1)c1ccc(Cl)cc1	inactive

Structure (SMILES)	outcome
Clc1ccc(Cn2c(CN3CCCC3)nc3ccccc32)cc1	inactive
O=c1c(-c2ccc(O)cc2)coc2cc(O)ccc12	inactive
O=C1NC(=O)C(c2ccccc2)(c2ccccc2)N1	inactive
CN(C)CCC(c1ccccc1)c1ccccn1 (configuration not stated)	inactive
O=C(O)CCc1nc(-c2ccccc2)c(-c2ccccc2)o1	inactive
Cc1cccc(C)c1OCC(C)N (configuration not stated)	inactive
NC(N)=Nc1nc(CSCC/C(N)=N/S(N)(=O)=O)cs1	inactive
CC(=O)CCCCn1c(=O)c2c(ncn2C)n(C)c1=O	inactive
CC(C)OC(=O)C(C)(C)Oc1ccc(C(=O)c2ccc(Cl)cc2)cc1	inactive
CCN1CCC[C@H]1CNC(=O)c1cc(S(N)(=O)=O)ccc1OC	inactive
COc1cccc(-c2cc(=O)c3ccccc3o2)c1N	inactive
CCCCCN(C)CCC(O)(P(=O)(O)O)P(=O)(O)O	inactive
CCN(CC)CCNC(=O)c1ccc(N)cc1	inactive
CC(C)NCC(O)COc1cccc2[nH]ccc12 (configuration not stated)	inactive
CCCNC(=O)NS(=O)(=O)c1ccc(Cl)cc1	inactive
O=C1NCC2(CCN(CCc3ccccc3)CC2)O1	inactive
